From PubChem BioAssay come the findings set out here.

The remaining activity is the signal under treatment as a percentage of the control signal. What is called AC50 is the concentration giving half of the maximal activity seen.

Values joined by “and” are separate entries in the source; they are usually repeats but may differ in a detail not shown here. Equal entries are not always repeated. Inconclusive results are not listed. Active and inactive are the calls of the source. Unless noted, the rule behind the calls is not given here.

The subject of the first test is Aerobactin synthetase IucA (Klebsiella pneumoniae, hypervirulent). The test is described as follows: biochemical IucA inhibition screen of LOPAC library by absorbance (AID 1346212).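 Note: 100% = no compound wells and 0% = no enzyme wells.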 The note with it: IucA enzyme assay, absorbance (OD) readout; stronger effect = lower value;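 tested at 8 µM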.
`O=C(O)CC[N+](=O)[O-]`: the remaining activity is 116% (inactive).

Regarding `CC[C@@H]1C(=O)OC[C@@H]1Cc1cncn1C`, the remaining activity was 112% (inactive) and 106% (inactive).

As for `NC(N)=NOCC[C@H](N)C(=O)O`, the remaining activity is 106% (inactive) and 121% (inactive).

On to `CN1C2CCC1CC(OC(c1ccccc1)c1ccccc1N)C2` (stereo not given), for which the remaining activity is 119% (inactive).

Regarding `NCCc1c[nH]c2ccccc12`, the remaining activity was 89.5% (inactive).

Tested on in another test: not listed separately
The test is described as follows: viability loss in pontine glioma line – cell-based, SU-DIPG-XIII, MIPE4.0, CellTiter-Glo, qHTS, dose response (AID 1347061; cut-off not given, nearly all actives have AC50 up to about 37 µM;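 note: cells exposed to compound for 48 hours before readout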). The note with it: CellTiter-Glo ATP luminescence. (In general: Cellular ATP, detected with luciferase, serves as a proxy for viable cell number.)
Take `COc1cc(OC)c(OC)cc1C=O`: the call was inactive.

Take `COC1=C[C@@H]2[C@@H]3Cc4ccc(OC)c(O)c4[C@]2(CCN3C)CC1=O`: the AC50 was 3320 nM (active).

Take `CC1=C(O)C(=O)C=C2C1=CC=C1[C@@]2(C)CC[C@@]2(C)[C@@H]3C[C@](C)(C(=O)O)CC[C@]3(C)CC[C@]12C`: the AC50 was 3320 nM (active).

Tested on in a further test: not listed separately
The test can be described thus: viability loss in pontine glioma line – cell-based, SU-DIPG-IV, MIPE4.0, CellTiter-Glo, qHTS, dose response (AID 1347063; cut-off not given, nearly all actives have AC50 up to about 30 µM;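 note: compound exposure lasted 48 hours before the viability readout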). The note with it: CellTiter-Glo ATP luminescence.
In the case of `COc1cc(OC)c(OC)cc1C=O`, the outcome was inactive.

With `COC1=C[C@@H]2[C@@H]3Cc4ccc(OC)c(O)c4[C@]2(CCN3C)CC1=O`, the AC50 was 935 nM (active).

Consider `CC1=C(O)C(=O)C=C2C1=CC=C1[C@@]2(C)CC[C@@]2(C)[C@@H]3C[C@](C)(C(=O)O)CC[C@]3(C)CC[C@]12C`, for which the AC50 is 1320 nM (active).

Tested on in the next test: not listed separately
The test is described as follows: viability loss in pontine glioma line – cell-based, SU-DIPG-XIII, MIPE5.0, CellTiter-Glo, qHTS, dose response (AID 1347064; cut-off not given, nearly all actives have AC50 up to about 23 µM;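 for AC50: cells exposed to compound for 48 hours before the viability read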). The following applies: CellTiter-Glo ATP luminescence.
`COc1cc([C@@H]2c3cc4c(cc3[C@@H](O)C3COC(=O)C32)OCO4)cc(OC)c1O` (stereo not given in full): the AC50 was 525 nM (active).

Turning to `COC1=C[C@@H]2[C@@H]3Cc4ccc(OC)c(O)c4[C@]2(CCN3C)CC1=O`, the result was inactive.

Consider `CC1=C(O)C(=O)C=C2C1=CC=C1[C@@]2(C)CC[C@@]2(C)[C@@H]3C[C@](C)(C(=O)O)CC[C@]3(C)CC[C@]12C`, for which the AC50 was 2350 nM (active).

Tested on in another test: not listed separately
The test can be described thus: viability loss in pontine glioma line – cell-based, SU-DIPG-XXV, MIPE5.0, CellTiter-Glo, qHTS, dose response (AID 1347065; cut-off not given, nearly all actives have AC50 up to about 26 µM;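 note: cells exposed to compound for 48 hours before ATP readout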). The note with it: CellTiter-Glo ATP luminescence.
Consider `COc1cc([C@@H]2c3cc4c(cc3[C@@H](O)C3COC(=O)C32)OCO4)cc(OC)c1O` (stereo not given in full), for which the AC50 was 417 nM (active).

For `COC1=C[C@@H]2[C@@H]3Cc4ccc(OC)c(O)c4[C@]2(CCN3C)CC1=O`, the compound was called inactive.

For `CC1=C(O)C(=O)C=C2C1=CC=C1[C@@]2(C)CC[C@@]2(C)[C@@H]3C[C@](C)(C(=O)O)CC[C@]3(C)CC[C@]12C`, the AC50 was 1660 nM (active).

Tested on in the next test: not listed separately
The test is described as follows: growth inhibition of DIPG cells – cell-based, MIPE4.0 library, CellTiter-Glo luminescence, qHTS (AID 1347066; cut-off not given, nearly all actives have AC50 up to about 30 µM;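 note: cells exposed to compound for 48 hours before readout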). The note with it: SU-DIPG-VI viability, CellTiter-Glo ATP luminescence.
`COc1cc(OC)c(OC)cc1C=O`: the call was inactive.

For `COC1=C[C@@H]2[C@@H]3Cc4ccc(OC)c(O)c4[C@]2(CCN3C)CC1=O`, the result was inactive.

On to `CC1=C(O)C(=O)C=C2C1=CC=C1[C@@]2(C)CC[C@@]2(C)[C@@H]3C[C@](C)(C(=O)O)CC[C@]3(C)CC[C@]12C`, for which the AC50 was 1180 nM (active).
